# Test results taken from PubChem BioAssay AID720565 (National Center for Advancing Translational Sciences (NCATS), 2013).
# Values joined by “and” are separate entries in the source; they are usually repeats but may differ in a detail not shown here. Equal values may be shown once. Inconclusive results are not listed. Values without a mark were called inactive. Active and inactive are the calls of the source. The call rests on the fitted dose curve; in most records, active means well fitted activation curve with a large enough effect; inconclusive means small, poorly fitted or top-dose-only effect; inactive means no such curve, though single readings can be large or run the other way.
# Assay: qHTS for small molecules that induce genotoxicity in ELG1 expressing cells: Confirmatory Assay for Cherry-picked Compounds; further: nearly all actives have a fitted effect of over 35% in size; on activation: % of control where 0% means no effect
# Settings: ELG1-luciferase reporter cells, luminescence, 16 h; series mostly up to 46.1 µM; activation: at the top concentration
# Procedure, shortened: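 Activation readout: ONE-Glo luciferase signal from ELG1 reporter cells, 2,000 per well, after 16 hr compound incubation at 37 C. Increased ELG1-driven luminescence reflects genetic stress.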
# Potency means the concentration at half of the fitted maximal effect.
Compound,Potency,activation [%]
Cc1ccc(OCC(=O)Nc2ccc(-c3nc4ncccc4o3)cc2)cc1,28.1 µM (active),
Cc1cc2cc3c(cc2nc1SCC(=O)N1CCOCC1)OCO3,,-9.39
Cc1cc(C(=O)COC(=O)C23CC4CC(CC(O)(C4)C2)C3)c(C)n1C,14.1 µM (active),
O=C(Cc1ccc(OCCCc2ccccc2)cc1)NO,15.8 µM (active),
CC(=O)NC12CC3CC(C1)CC(C(=O)OCC(=O)c1cc(C)n(C)c1C)(C3)C2,2.81 µM (active),
O=c1[nH]c(-c2ccc(-c3cccc(Cl)c3)o2)nc2ccccc12,1.12 µM (active) and 1.41 µM (active),
COc1ccc2cc(C[C@@H]3CC[C@@H](CO)O3)ccc2c1,12.5 µM (active),
CC1CCc2nc(-c3cc4ccc(O)cc4oc3=O)sc2C1 (stereo not drawn),1.26 µM (active),
Fc1ccccc1-c1nc(-c2ccc(-c3nn[nH]n3)cc2)no1,7.91 µM (active),
O=C1CCc2cc(NS(=O)(=O)c3ccccc3)cc3c2N1CC3,,25
COCC(C)n1c(C)cc(C(=O)COC(=O)c2cc(=O)[nH]c3ccccc23)c1C (stereo not drawn),2.23 µM (active),
O=C(CCN1C(=O)NC2(CCCC2)C1=O)Nc1ccc(-c2nc3ccccc3s2)cc1,0.706 µM (active),
COc1ccccc1/C=C/c1nc2ccccc2o1,3.53 µM (active),
O=C1/C(=C/c2ccc(O)c(O)c2)Oc2ccccc21,6.28 µM (active),
O=C1CCc2cc(NS(=O)(=O)c3ccccc3)cc3c2N1CCC3,,12.5
COc1ccc(S(=O)(=O)N2CCCCC2)cc1NC(=O)c1[nH]c(C)c(C(C)=O)c1C,15.8 µM (active),
COc1cccc(NC(=O)COC(=O)c2sccc2C)c1,11.2 µM (active),
Cc1cc(C)c(C#N)c(SCC(=O)Nc2cc(C)on2)n1,4.99 µM (active),
COc1cccc(/C=C/c2cnc3ccccc3n2)c1OC,0.397 µM (active),

Compound,Potency,activation [%]
CCOc1ccc2oc(C(=O)Nc3nccs3)c(C)c2c1,2.23 µM (active),
CNC(=O)c1cc(-c2cccs2)on1,,11.9
O=C(NOCc1ccccc1)c1ccccc1,8.88 µM (active),
CCOC(=O)c1cc(-c2ccc([N+](=O)[O-])cc2)nc2c1c(=O)[nH]c(=O)n2Cc1ccccc1,11.2 µM (active),
Cc1cc(C(=O)COC(=O)c2ccc(F)cc2)c(C)n1C,2.23 µM (active),
CC(/C=C/C(=O)NO)=C\[C@@H](C)C(=O)c1ccc(N(C)C)cc1,0.629 µM (active),
O=c1c2ccccc2oc2ccc(-c3ccc4cc[nH]c4c3)cc12,1.26 µM (active),
CNc1ccc(/C=C2\C=Cc3ccccc32)cc1,0.792 µM (active),
O=C(OCC(=O)N1CCc2ccccc2C1)c1c(F)cccc1Cl,9.96 µM (active),
Cc1ccc(S(=O)(=O)Nc2cc3c4c(c2)CCN4C(=O)CC3)cc1,22.3 µM (active),
COc1ccc2c(C)cc(SCC(=O)N3CCOCC3)nc2c1,,-2.8
Oc1ccc(CCc2ccccc2F)c2cccnc12,14.1 µM (active),
CC(=O)Oc1ccc(-c2nc(-c3ccccc3)no2)cc1,2.81 µM (active),
Cc1cc(C)cc(NC(=O)CCc2nc3sc4c(c3c(=O)[nH]2)CCCC4)c1,,15.7
Cn1cccc1C(=O)OCC(=O)Nc1sccc1C#N,15.8 µM (active),
O=C(Nn1c(SCc2ccc([N+](=O)[O-])cc2)nc2ccccc2c1=O)c1ccc(F)cc1,5 µM (active),
CN(C)c1cccc(-c2nnc(N3CCC(C(N)=O)CC3)s2)c1,4.99 µM (active),
O=C(COc1ccccc1F)Nc1ccc(-c2nc3ccccc3s2)cc1,5 µM (active),
Cc1sc(NC(=O)c2ccco2)c(C(c2cccnc2)N2CCN(c3ccc(F)cc3)CC2)c1C (stereo not drawn),,-16.3
